In PubChem BioAssay AID493054 (Broad Institute, 2011):
Entries with a potency or affinity are not part of this list. A number with no mark means an inactive call.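 Rule for the calls: active = viability loss with fitted half-maximal dose at most ten times the highest valid dose tested; inconclusive = flat viability loss between 30 and 70%, or poor curve fit; inactive = the rest, including flat curves or rising signal.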

Test: BJeH cell viability loss – BJeH cells, dry powder, counter-screen for Ras selective lethality project, dose response (AID 493054)
Settings: BJeH fibroblasts viability, Alamar Blue fluorescence, 48 h; series mostly up to 45 µM; activity change, negative = viability loss: at the top concentration

SMILES	activity change, negative = viability loss [%]
O=C(c1[nH]ncc1[N+](=O)[O-])N1CCN(C(c2ccccc2)c2ccccc2)CC1	8.38
CCC(=O)N(c1ccc(OC)c(Cl)c1)C(C(=O)NCCc1ccccc1)c1cccs1 (centres undefined)	1.23
COCC(=O)N(c1ccc(OC)c(Cl)c1)C(C(=O)NCCc1ccccc1)c1cccs1 (centres undefined)	-1.47
COc1ccc(N(C(=O)CO)C(C(=O)NCCc2ccccc2)c2cccs2)cc1Cl (centres undefined)	4.07
